Rows were chosen to be rich in hits. Some 19% of all compounds tested hit in one or more screens of this group.
TGFb SMAD3 inh: blocks TGF-b signaling | HepG2 CAGA-GFP TGF-b/SMAD3 reporter, GFP fluorescence, 18 h; TGF-beta stimulated, 500 pg/mL final | Potency, µM (highest dose often 46.1 µM), without a hit: at the highest dose activity, negative = inhibition, usual class: inhibitors | 1.2% of 410,000 active; further: potency means the concentration at half of the fitted maximal effect; on the % scale 0 is the no-effect control and ±100 the full control effect; nearly all actives have a fitted effect of over 65% in size
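Per well, imaged GFP fluorescence of HEPG2 CAGA-GFP cells gives the signal; cells get compound, then TGF-beta (500 pg/mL final), 18 h at 37 degrees C; %Activity versus -TGF-beta and +DMSO controls.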
TDP1 cell noCPT: qHTS for Inhibitors of human tyrosyl-DNA phosphodiesterase 1 (TDP1): qHTS in cells in absence of CPT | DT40 Tdp1-/- hTDP1 cells, no CPT, ATP luminescence, 48 h | Potency, µM (highest dose often 46.2 µM), for the others: top-dose activity change, negative = growth inhibition, hits mostly inhibitors | 15% of 420,000 active; further: potency means the concentration at half of the fitted maximal effect; on the % scale 0 is the no-effect control and ±100 the full control effect; nearly all actives have a fitted effect of over 55% in size
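Seeded 400 DT40-hTDP1 cells/well (vehicle DMSO, no 20 nM CPT); pinned compounds; ≥48 hr at 37 °C; CellTiter-Glo luminescence as viability measure.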
HepG2 viability: counter-screen for TGF-b inhibitors: cytotoxicity in HepG2 cells | HepG2 CAGA-GFP viability, ATP luminescence, 18 h | Potency, µM (doses to about 46.1 µM), inactives show at the top dose activity change, negative = cytotoxicity, usual class: cytotoxic | 0.76% of 410,000 active | AID 588856; further: potency means the concentration at half of the fitted maximal effect
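HepG2 CAGA-GFP cells (1000/well, DMEM with 1% FBS) received compound, then TGF-beta at 500 pg/mL final, and were incubated 18 hours at 37 degrees C. Viability was read by CellTiter-Glo luminescence. Media-only wells were set as complete cell-killing and DMSO as no toxicity.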
TDP1 cell CPT: growth inhibition of DT40 Tdp1-/-;hTDP1 cells with camptothecin (screen for TDP1 inhibitors); Potency, µM (series often up to 46.2 µM), for the others: at the highest dose activity change, negative = growth inhibition, usual class: inhibitors; 12% of 420,000 active; chicken DT40 Tdp1-/-;hTDP1 cells + 20 nM CPT, ATP luminescence, 48 h; further: potency means the concentration at half of the fitted maximal effect; on the % scale 0 is the no-effect control and ±100 the full control effect; nearly all actives have a fitted effect of over 55% in size
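Chicken DT40 Tdp1-/- cells complemented with human TDP1, 400 cells/well, exposed to compounds plus 20 nM camptothecin for at least 48 h at 37 C; viability read as ATP content by CellTiter-Glo luminescence.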
IL1B secr inh: inflammasome signaling inhibition, IL-1 beta readout; THP-1 LPS/ATP IL-1B secretion, AlphaLISA, 16 h; stronger effect = lower value; activity change, % at 57.5 µM; 4.7% of 360,000 active; AID 743279; in the data active means activity change below about -50%; inconclusive means mostly about -30% to -49%; further: on the % scale 0 is the no-effect control and ±100 the full control effect
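THP-1 cells pretreated 1 hr with compounds (up to 57.5 uM final), then stimulated with LPS (250 ng/mL final) plus ATP (1.25 mM final); secreted IL-1B measured by AlphaLISA after 16 hr, decreased signal indicating inhibition.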
TDP1 inh: blocks human tyrosyl-DNA phosphodiesterase 1; recombinant TDP1, AlphaScreen DNA substrate cleavage; Potency, µM (titrated, usually from 130 µM), for inactives: top-dose activity change, negative = inhibition, actives largely listed as inhibitors; 0.28% of 350,000 active; further: potency means the concentration at half of the fitted maximal effect; on the % scale 0 is the no-effect control and ±100 the full control effect; nearly all actives have a fitted effect of over 40% in size
Target sequence (Q9NUW8 whole entry, looked up): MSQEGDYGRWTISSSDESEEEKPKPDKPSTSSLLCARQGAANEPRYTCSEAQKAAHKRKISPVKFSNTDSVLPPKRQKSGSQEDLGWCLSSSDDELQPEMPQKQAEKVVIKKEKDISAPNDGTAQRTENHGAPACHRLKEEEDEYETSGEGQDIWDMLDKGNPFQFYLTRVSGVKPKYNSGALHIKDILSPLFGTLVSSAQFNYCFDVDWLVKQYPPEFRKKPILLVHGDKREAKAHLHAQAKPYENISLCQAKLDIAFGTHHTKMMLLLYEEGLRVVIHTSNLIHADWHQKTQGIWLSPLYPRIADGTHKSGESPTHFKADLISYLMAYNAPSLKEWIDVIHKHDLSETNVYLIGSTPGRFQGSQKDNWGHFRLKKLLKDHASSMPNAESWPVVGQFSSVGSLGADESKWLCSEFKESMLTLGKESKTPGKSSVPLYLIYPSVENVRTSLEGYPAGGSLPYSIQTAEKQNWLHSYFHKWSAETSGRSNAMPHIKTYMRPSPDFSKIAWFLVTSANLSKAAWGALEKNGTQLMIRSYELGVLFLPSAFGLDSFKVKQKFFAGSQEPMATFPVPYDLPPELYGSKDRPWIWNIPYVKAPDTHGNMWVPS
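Steps: enzyme plus compound, 15 min RT; add biotin/phosphotyrosine-FITC oligonucleotide (15 nM final), react 5 min; add donor/acceptor beads (10 ug/ml final), 10 min; read AlphaScreen. Tdp1 at 1 nM final.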
Numbers without * were called inactive; i = inactive; ? = inconclusive; nt = no result shown; ! = a repeat was not active; [ ] = remark or other dose. Unless noted, the call rests on the fitted dose curve; in most records, active means well fitted curve in the direction sought with a large enough effect; inconclusive means small, poorly fitted or top-dose-only effect, or another doubt; inactive means no such curve, though single readings can be large; an effect the other way counts as inactive or inconclusive.

SMILES	TGFb SMAD3 inh	TDP1 cell noCPT	HepG2 viability	TDP1 cell CPT	IL1B secr inh	TDP1 inh
COc1ccc(CCc2nnc(CCC(=O)N(C)Cc3ccnc4ccccc34)o2)cc1	0%	4.6µM*	-8%	?	-28	3%
C(=C\c1ccnc2ccccc12)/c1ccc(N2CCOCC2)cc1	-22%	1.3µM*	-6%	1.8µM*	nt	nt
CCc1nc(NCc2cccnc2)c2oc3ccccc3c2n1	13%	?	-31%	-25%	22	6%
C[N+]1(CC(=O)c2ccc(I)cc2)CCOCC1	-3%	-4%	3%	-19%	nt	nt
COC(=O)c1cccc(C23CC4(C2)[C@H](CN(CC2CCCCC2)[C@@H]4c2ccccc2)C3c2ccc(Cl)nc2)c1 (stereo partly drawn)	nt	nt	nt	nt	nt	10%
O=C(Nc1ccccc1)c1ccc(S(=O)(=O)Nc2cccc(O)c2)cc1	-15%	?	-17%	?	-16	4%
NCCN(Cc1ccc(Cl)c(Cl)c1)c1ccc(Br)cn1	nt	4µM*	nt	4µM*	nt	nt
Cn1ccc2c(-c3ccc(F)cc3)cc3c(c21)C1CCC3C1 (stereo not drawn)	-18%	?	-28%	-26%	16	nt
CCOc1cccc(C(=O)NC(=S)Nc2ccc(N3CCN(CC)CC3)cc2)c1	0%	23µM*	3%	?	?	11%
O=C(C[C@@H]1C/C=C\C[C@H](Cc2ccc(F)cc2)C(=O)OCCNC1=O)N[C@H](CO)Cc1ccccc1	3%	16µM*	-4%	?	19	1%
CC1CCN(c2nc(-c3ccccc3O)nc3ccccc23)CC1	-1%	?	3%	?	25	0%
CCOc1cc(CN2CCCC(C(=O)c3cccc(C(F)(F)F)c3)C2)ccc1O (stereo not drawn)	1%	26µM*	-22%	?	-3	5%
CCCCc1ccc(-n2nc3cc(C)c(NC(=O)Cc4ccccc4)cc3n2)cc1	-3%	-15%	0%	-27%	nt	nt
CCOc1ccc(NCc2nnc(SCC(=O)Nc3nc(-c4ccccc4)cs3)n2-c2ccccc2)cc1	?	23µM*	-40%	?	-14	4%
CC(C)(C)c1ccc(-n2ncc3c2CCCC3NC(=O)CN2CCCC2=O)cc1 (stereo not drawn)	-42%	16µM*	13µM*	18µM*	i	3%[56.1 µM]
CCOC(=O)[C@]12CCCC=C1N(CCc1ccc(OC)c(OC)c1)C(=O)[C@H](CC(=O)NCC13CC4CC(CC(C4)C1)C3)C2	nt	16µM*	nt	15µM*	-20	nt
COCCOc1nc2c(c(=O)n(C)c(=O)n2C)n1Cc1cccc(OC)c1	3%	7.3µM*	-3%	8.2µM*	-17	2%
Cc1ccc(C2CC(c3ccc(NS(C)(=O)=O)cc3)=NN2C(=O)c2ccco2)cc1 (stereo not drawn)	2%	?	8%	-5%	-2	4%
O=C(CCCN1C(=O)/C(=C/c2ccc(F)cc2)SC1=S)NC1CCS(=O)(=O)C1 (stereo not drawn)	-14%	?	-28%	18µM*	19	4%
O=C(N/N=C/c1cn(-c2ccccc2)nc1-c1cc2ccccc2o1)c1ccccc1Br	1%	15µM*	-3%	4.6µM*	1	0%
CCc1cccc(CC)c1NC(=S)Nc1cccc(Cl)c1Cl	?	?	18µM*	18µM*	21	nt
O=C(Nc1ccc(F)cc1Cl)n1ncc2cc(Cl)ccc21	?	?	-41%	?	nt	3%
COc1cccc(NC(=O)Cn2nc(-c3ccncc3)ccc2=O)c1	13%	0%	10%	-1%	nt	1%

Source: PubChem (National Center for Advancing Translational Sciences (NCATS))
